Most compounds without a hit are left out; they make up all but 1.1% or so of the library.
NCOA3 inh: SRC3 coactivator transcriptional activity inhibitors, primary screen, cell-based, luminescence. inhibition, % at 3.6 µM. Nuclear receptor coactivator 3 (Homo sapiens), Q9Y6Q9. 360,000 compounds, 0.17% hits. HEK293 GAL4-SRC3 luciferase reporter. AID 588352, 2011;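 active means inhibition above a per-campaign cutoff, the mean of all compounds plus 3 SD, cut at about 60% in these data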;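 further: 0% = DMSO-treated cells and 100% = gossypol-treated cells at 36 µM; higher means less SRC3-driven luciferase light from the GAL4 reporter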
GalR3 antagonist: GalR3 antagonists in HEK293 cells, primary screen, cell-based, fluorescence readout; 360,000 compounds, 0.44% hits; AID 651719, 2012; inhibition, % at 3 µM; HEK293 GalR3-CNG cAMP membrane potential fluorescence; galR3 body fused to GalR1 C-terminus;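 active means inhibition above the screen-wide average plus 3 SD, cut at about 13% in these data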;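 further: forskolin and galanin both at EC90 stimulate the cells; cAMP rise reported by CNG channel membrane potential dye signal; 0% = forskolin plus galanin with DMSO and 100% = forskolin alone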
Target sequence (O60755 1-299 limits assumed): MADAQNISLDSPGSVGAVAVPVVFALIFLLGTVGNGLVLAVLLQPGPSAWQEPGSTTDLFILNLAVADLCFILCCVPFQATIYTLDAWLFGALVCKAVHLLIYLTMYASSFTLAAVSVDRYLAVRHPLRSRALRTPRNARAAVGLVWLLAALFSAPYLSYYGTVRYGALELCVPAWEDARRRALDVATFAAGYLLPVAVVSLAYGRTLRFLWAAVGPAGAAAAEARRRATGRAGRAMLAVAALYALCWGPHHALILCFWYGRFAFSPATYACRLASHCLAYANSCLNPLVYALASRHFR
NR5A2 inv ag: LRH-1 (NR5A2) inverse agonists, primary screen, cell-based, luminescence, HEK293T, StAR-luciferase reporter. Nuclear receptor subfamily 5 group A member 2 (Homo sapiens), O00482. LRH-1 transfected, 24 h. inhibition, % at 3.6 µM. 360,000 compounds, 0.13% hits. AID 602396, 2012;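 active means inhibition above the mean inhibition of all tested compounds plus 3 SD, cut at about 73% in these data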;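 further: 0% = DMSO wells and 100% = reporter-only cells lacking LRH-1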
SRC2 inh: inhibition of GAL4-SRC2 driven luciferase reporter, primary screen, SRC2 inhibitor project, cell-based, luminescence; HEK293 GAL4-SRC2 luciferase reporter; inhibition, % at 9 µM; 370,000 compounds, 0.17% hits; Nuclear receptor coactivator 2 (Homo sapiens), Q15596; AID 651957, 2012;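 active means inhibition above the mean inhibition of all tested compounds plus 3 SD, set per campaign, cut at about 52% in these data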;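 further: 0% = DMSO treated cells and 100% = cells given Gossypol at 36 µM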
SRC1 inh: SRC1 coactivator transcriptional activity inhibitors, primary screen, cell-based, luminescence. inhibition, % at 3.6 µM. 360,000 compounds, 0.12% hits. HEK293 GAL4-SRC1 luciferase reporter. AID 588354, 2011;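 active means inhibition above the campaign mean plus 3 SD, with each screening campaign given its own cutoff, cut at about 60% in these data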;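 further: 0% = DMSO treated cells and 100% = gossypol at 36 µM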
NR2F2 inh: NR2F2 transcriptional activity inhibitors, primary screen, cell-based, luciferase reporter, HEK293T, luminescence; COUP transcription factor 2 (Homo sapiens), P24468; HEK293T NGFI-A luciferase reporter; inhibition, % at 8.6 µM; 370,000 compounds, 0.7% hits;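 active means inhibition above a per-plate cutoff, mean inhibition of test wells between control levels plus 3 SD, cut at about 38% in these data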;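 further: cells cotransfected with COUP-TFII expression vector driving the NGFI-A reporter; 0% = median of COUP-TF2 test wells and 100% = reporter-only cells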
GalR3 conf: GalR3 antagonist hit confirmation, cell-based, fluorescence, triplicate | AID 652245, 2013 | HEK293 GalR3 CNG cAMP biosensor, membrane potential fluorescence; galR3 fused to GalR1 carboxy tail; challenged with forskolin and galanin at EC90 | inhibition, % at 3 µM | shares compounds with GalR3 antagonist | 1,600 compounds, 59% hits;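 active means inhibition above the primary screen's cutoff, the mean inhibition of all screened compounds plus 3 SD, cut at about 13% in these data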;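 further: 0% = forskolin plus galanin and 100% = forskolin alone with DMSO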
CNG parental: nonspecific cAMP agonists in parental HEK-CNG cells, counter-screen for GalR3 antagonist project, cell-based, fluorescence, high throughput | shares compounds with GalR3 antagonist | HEK293-CNG parental cells, cAMP membrane potential fluorescence; normalised: DMSO wells 0%, forskolin wells 100% | activation, % at 3 µM | 1,600 compounds, 10% hits | AID 652268, 2013; in the data active means activation above about 1.3%
The depositor's hits bear a star; x = not tested or not shown.

SMILES	NCOA3 inh	GalR3 antagonist	NR5A2 inv ag	SRC2 inh	SRC1 inh	NR2F2 inh	others
CCCCCN1C(=O)c2cc(OC)ccc2[C@@]2(C(=O)OCC)Cc3cc(Cl)ccc3[C@@H]12	x	36*	22	-3	x	36	GalR3 conf=52*;CNG parental=2.6*
CC(=O)OCC12CC(OC(=O)CC(C)C)C(C)=CC1OC1C(O)C(OC(C)=O)C2(C)C12CO2 (stereo unspecified)	95*	-5	98*	77*	95*	92*
O=C(CCn1nc(-c2ccc(Cl)cc2)ccc1=O)N1CCC2(CC1)OCCO2	2	-5	23	20	0	13
CCOC(=O)[C@]12Cc3cc(Cl)ccc3[C@H]1N(CC(=O)OC)C(=O)c1ccccc12	x	x	57	x	x	x
CC(C)(C)n1nnnc1C1CN=C(c2ccccc2)c2ccccc2N1 (stereo unspecified)	x	x	x	-16	x	-3
COc1ccc(Cc2cn(C)c(N)n2)cc1	x	x	x	-9	x	-5
Cc1ccc(OC(=O)N(C)C[C@@H]2OCc3ccccc3-c3c(n(C)c4ccccc34)C(=O)N([C@H](C)CO)C[C@H]2C)cc1	x	-6	x	11	x	16
CCOC(=O)[C@]12Cc3cc(OC)ccc3[C@H]1N(C1CCCCC1)C(=O)c1ccccc12	x	-6	47	9	x	18
COC(=O)[C@]12OC[C@]34C([C@@H](O)[C@@H]1O)[C@]1(C)CC(=O)C(O)=C(C)[C@@H]1C[C@H]3OC(=O)[C@H](O)[C@@H]24 (stereo partly specified)	69*	-4	99*	61*	81*	76*
Cn1ncnc2c(=O)n(C)c(=O)nc1-2	91*	x	100*	x	88*	x
CC(=O)N1c2ccccc2C(c2ccccc2)=NCC1C(=O)NC1CCCCC1 (stereo unspecified)	x	x	x	11	x	-7
COc1ccc2nc(-c3ccc(CN4CCC(n5c(=O)[nH]c6cc(Cl)ccc65)CC4)cc3)c(-c3ccccc3)nc2c1	x	-4	x	-3	x	7
N#CC(C#N)=Cc1ccc(O)c(O)c1	5	-1	-11	-30	5	-16
Cc1cc(N2CCNC[C@@H]2C)ccc1N1CCN[C@@H](C)C1	x	-7	x	1	x	15
O=C1C2CC=CCC2C(=O)N1SC(Cl)(Cl)Cl (stereo unspecified)	x	35*	x	-8	x	15
CCOC(=O)C(NC(C)=O)C(OC(C)=O)c1cccc(N(CCCl)CCCl)c1 (stereo unspecified)	-26	13*	11	9	15	7
C[C@@H]1CNCCN1c1ccc(N2CC[C@H](O)C2)c(C#N)c1	x	-5	x	9	x	-1
CC(C)(C)c1cc(C=C(C#N)C#N)cc(C(C)(C)C)c1O	81*	27*	76*	-3	61	2	GalR3 conf=18*;CNG parental=15*
CCn1c(C)c(C(=O)O)c2cc(OC)ccc21	-4	13*	-12	-3	-11	1	GalR3 conf=5;CNG parental=0
O=C1/C(=C/c2ccccc2)C[C@@]2(O)[C@H]3Cc4ccc(O)c5c4[C@@]2(CCN3CC2CC2)C1O5 (stereo partly specified)	83*	x	84*	x	86*	x
